In PubChem BioAssay AID1671190 (National Center for Advancing Translational Sciences (NCATS), 2021):
Values joined by “and” are separate entries in the source; they are usually repeats but may differ in a detail not shown here. Equal entries are not always repeated. Hit rate of the full screen: of about 580,000 compounds, about 6,100 (1.1%) were called active. About 15% were inconclusive and are not listed. This is one part of a sample in which actives are shown more often than they occur. Values without a mark were called inactive. The call rests on the fitted dose curve; in most records, active means well fitted inhibition curve with a large enough effect; inconclusive means small, poorly fitted or top-dose-only effect, or another doubt; inactive means no such curve, though single readings can be large or run the other way.

Biological target: Polyunsaturated fatty acid lipoxygenase ALOX12 (Homo sapiens) (UniProt P18054)
Assay: Primary qHTS assay for inhibitors of human arachidonate 12S-lipoxygenase (ALOX12): Round 2
Conditions: purified 12hLO, xylenol orange hydroperoxide absorbance; series mostly up to 108 µM; activity change, negative = inhibition: at the top concentration
In short: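 Purified human 12hLO (150 nM final) in 25 mM Hepes, 0.01% Triton X-100, pH 7.0 was preincubated 15 min at room temperature with compound. Then 40 uM arachidonic acid was added, 30 min. Hydroperoxide was read by Fe-XO absorbance ratio 573/405 nm.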
On the % scale 0 is the no-effect control and ±100 the full control effect; potency means the concentration at half of the fitted maximal effect.

Chain of Polyunsaturated fatty acid lipoxygenase ALOX12 (Homo sapiens) (P18054 whole entry, looked up): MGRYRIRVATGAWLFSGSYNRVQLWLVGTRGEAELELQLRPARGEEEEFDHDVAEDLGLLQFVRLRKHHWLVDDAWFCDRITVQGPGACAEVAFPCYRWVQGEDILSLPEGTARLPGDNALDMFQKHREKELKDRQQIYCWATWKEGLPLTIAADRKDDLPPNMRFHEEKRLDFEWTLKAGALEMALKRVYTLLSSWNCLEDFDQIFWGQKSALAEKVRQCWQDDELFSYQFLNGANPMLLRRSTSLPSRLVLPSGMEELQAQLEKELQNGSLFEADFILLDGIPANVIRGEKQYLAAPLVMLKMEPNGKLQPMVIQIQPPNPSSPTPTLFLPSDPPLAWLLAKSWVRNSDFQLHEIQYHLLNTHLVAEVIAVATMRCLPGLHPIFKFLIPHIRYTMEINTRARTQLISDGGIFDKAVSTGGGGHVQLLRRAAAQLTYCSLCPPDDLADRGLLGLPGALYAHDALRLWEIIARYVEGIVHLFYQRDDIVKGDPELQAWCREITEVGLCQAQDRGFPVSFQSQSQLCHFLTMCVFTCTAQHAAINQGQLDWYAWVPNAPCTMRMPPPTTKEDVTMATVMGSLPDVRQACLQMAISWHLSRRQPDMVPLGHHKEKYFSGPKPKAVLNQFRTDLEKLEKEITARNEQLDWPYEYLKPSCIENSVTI

Structure (SMILES) | activity change, negative = inhibition [%] | Potency
Cc1nnc(C(=O)Nc2ccc(C(=O)NCc3ccc4c(c3)OCO4)cc2)s1 | 22.2 | 
CCCN(C)C(=O)CCC[C@H]1NC[C@@H]2C[C@H]1CN(Cc1ccccc1)C2 | -0.277 | 
O=C(c1ccc(F)cc1)N1CCCC(c2nn(-c3cccc(Cl)c3)c(=O)[nH]2)C1 (configuration not stated) | 5.72 | 
Cc1ccc2nc(COc3cccc(NC(=O)c4cccc(Cl)c4)c3)cc(=O)n2c1 | -35.3 | 
N#Cc1ccc(-c2nc(C(=O)NC3CCCCCC3)no2)cc1 | 7.37 | 
O=C(Oc1ccccc1Cl)c1ccc(N2CCOCC2)c([N+](=O)[O-])c1 | -10 | 
O=C(N[C@H](Cc1ccccc1)C(=O)N1CCCN(Cc2cccs2)CC1)[C@H]1O[C@@H](n2ccc(=O)[nH]c2=O)[C@H](O)[C@@H]1O | 8.24 | 
O=C1[C@@H]2C[C@@H](CN2Cc2ccc3ccccc3n2)Oc2ccccc2N1Cc1ccccc1 |  | 8.91 µM (active)
O=C(O)c1ccc2nc[nH]c2c1 | 0.982 | 
CCOc1ccccc1NC(=O)C1CCN(S(=O)(=O)c2c(C)nn(C)c2C)CC1 | 24.8 | 
CCCc1noc(CN2CCN(c3cc(C)nc(C(C)C)n3)CC2)n1 | 6.23 | 
C=CCNC(=O)COc1coc(CN2CCN(Cc3ccccc3)CC2)cc1=O | 30.2 | 
CC(C)c1ccc(/C=C(/C#N)c2nc3ccccc3[nH]2)cc1 | -19.9 | 
N#Cc1ccc(-c2cccs2)nc1SCc1ccc(Br)cc1 | -27.6 | 
O=C1Cc2cc(-c3csc(Nc4ccc(F)cc4)n3)ccc2N1 | -8.91 | 
CC(=O)Nc1cccc(C(=O)N2CCC3(CC2)NC(=O)N(c2cccc(Cl)c2)N3)c1 |  | 1.41 µM (active)
CC1(c2ccccc2)N(Cc2ccccc2F)C(=O)OC12CCN(Cc1c[nH]c3ccccc13)CC2 (configuration not stated) |  | 28.2 µM (active)
COc1ccc(CCNC(=O)CSc2nc(C)nc3c2oc2ccccc23)cc1OC | 0 | 
CCn1c(SCC(=O)Nc2ccccc2C(=O)NC2CC2)nnc1-c1ccoc1C | -8.6 | 
CCCOC(=O)c1cc(NC(=O)c2cc(Cl)c(OC)c(Cl)c2)ccc1N1CCOCC1 |  | 5.62 µM (active)
CC(C)c1ccc(C2CC(=O)N3CN(C4CCCCC4)CSC3=C2C#N)cc1 (configuration not stated) |  | 17.8 µM (active)
CCn1c(SCC(=O)Nc2sc(C)c(C)c2C#N)nnc1C1CC1 | -2.97 | 

Structure (SMILES) | activity change, negative = inhibition [%] | Potency
CC(C)Cn1nc(C(=O)Nc2ccc3nc(N4CCOCC4)sc3c2)c2ccccc2c1=O | -20.9 | 
CC(C)CC1CCCN1 (configuration not stated) | -58.6 | 
Nc1nonc1C(=O)N1CCN(C(=O)Nc2ccccc2)CC1 | 11.1 | 
O=C(Cc1ccccc1)Nc1sc2c(c1C(=O)Nc1ccc(Br)cc1)CCC2 | -16 | 
Clc1cccc(-n2ncc3c(NCCc4ccccc4)ncnc32)c1 |  | 44.7 µM (active) and 8.91 µM (active)
O=C(NCC1CCCCO1)C1(Oc2ccc(Cl)cc2)CCNCC1 (configuration not stated) | 33.9 | 
COC(=O)CNC(=O)c1cccc(C(F)(F)F)c1 | 5.28 | 
Cc1cc2oc(C(=O)NCc3ccc4c(c3)OCO4)cc(=O)c2cc1C | -0.692 | 
Cc1ccc(C)c(OCc2ccc(-c3nc(C#N)c(NC(C)C)o3)o2)c1 | -14.7 | 
O=C(NCCc1ccccc1)Oc1ccc(Cl)cc1 | 0 | 
CC(NC(=O)CSc1ccc(F)c(F)c1)c1nc2ccccc2[nH]1 (configuration not stated) | 23.4 | 
Cc1ccc(NC(=O)c2c(NC(=O)CCC(=O)O)sc3c2CCCCC3)cc1 |  | 20 µM (active)
CC/C(=C(/c1ccccc1)c1ccc(OCC[N+](C)(C)C)cc1)c1ccccc1 |  | 44.7 µM (active)
CC1CCCCC1NC(=O)CSc1nnc(-c2ccncc2)n1CCCN(C)C (configuration not stated) |  | 0.355 µM (active)
CCOC(=O)c1cccc(NC(=O)c2cc(S(=O)(=O)N3CCCC(C)C3)cn2C)c1 (configuration not stated) | -5.94 | 
Cc1nc2cc(NC(=O)C3CC(=O)N(CC4CC4)C3)ccc2o1 (configuration not stated) | 0.248 | 
CCc1nc(Nc2ccc3nccnc3c2)c2oc3ccccc3c2n1 | -5.11 | 
COc1cc(C2/C(=C(\O)c3ccc4c(c3)CC(C)O4)C(=O)C(=O)N2c2nnc(C)s2)cc(OC)c1OC (configuration not stated) | -22.7 | 
O=C(c1cc(-c2cccs2)on1)N1CCCC1c1ccccc1F (configuration not stated) | -2.89 | 
CC(=O)C1=C(C)N(Cc2ccccc2)C(=S)NC1c1cccc(Br)c1 (configuration not stated) |  | 44.7 µM (active)
CCOc1cc2ccccc2cc1C(=O)N1CCN(CC(=O)Nc2cccc(F)c2)CC1 | 0.995 | 
CC/C(=N/N=C(/CC)c1ccccc1)c1ccccc1 | -0.0612 | 

Structure (SMILES) | activity change, negative = inhibition [%] | Potency
O=S(=O)(c1cc(Cl)ccc1Cl)N1CCN(Cc2ccco2)CC1 | -3.3 | 
O=C(CN(Cc1ccccc1)C(=O)c1ccc2c(c1)OCCO2)NCc1ccc2c(c1)OCO2 | -24.4 | 
FC(F)(F)c1ccccc1-c1nc(-n2ccnc2)c2ccccc2n1 |  | 15.8 µM (active)
Cc1c(Cl)cccc1NC(=O)[C@@]1(CC(=O)O)CC(/C=C/c2ccccc2)=NO1 | -17.8 | 
CC(=O)c1c(SCC(=O)Nc2ccc(F)cc2)nc(=O)[nH]c1C | 2.13 | 
Cc1ccc(C)c(NC(=S)NNC(=S)Nc2ccc(C(C)C)cc2)c1 |  | 35.5 µM (active)
Cc1ccc(C(=O)N/C(=C\c2ccco2)C(=O)N2CCSCC2)cc1C | 14.6 | 
O=C(CSc1nnc(-c2ccc(Cl)cc2)o1)N1CCC(c2ccccc2)=N1 | -7.14 | 
CCOc1ccc(C(=O)NC(=S)Nc2ccc(N3CCOCC3)c(Cl)c2)cc1[N+](=O)[O-] |  | 14.1 µM (active)
CC(C)CC(CC(C)C)=NNC(=O)COc1ccc(C#N)cc1 | -15.3 | 
CNCCC(F)(F)F |  | 15.8 µM (active)
CCn1ncc(N2CCC(NC(=O)c3ccc(OC(C)C)cc3)CC2)cc1=O | 42.2 | 
CCn1cc(CN2CCC(N3CC(OCC4CC4)C34CCCCC4)CC2)cn1 (configuration not stated) | 34.7 | 
CCc1ccc(C(=O)Nc2ccc(Cl)cc2)cc1S(=O)(=O)N1CCOCC1 | -4.05 | 
C/C=C/C=C/C(=O)NCc1cccs1 | -25.4 | 
CCOC(CNC(=O)c1ccc2c(c1)ncn2-c1cccc(C)c1)OCC | -11.6 | 
CC(=O)Oc1ccc(N(C(C)=O)S(=O)(=O)c2ccc3ccccc3c2)cc1Br | 0 | 
CN(C)CCNC(=O)CC1CCN(C(=O)c2nnc(C(=O)Nc3cccc(Cl)c3)s2)CC1 | 53.9 | 
Cc1ccc(NC(=O)CCC(=O)c2ccc(Br)cc2)cc1 | 0 | 
O=C(N/N=C/C=C/c1ccccc1)C1CC1(c1ccccc1)c1ccccc1 (configuration not stated) | 17.3 | 
O=[N+]([O-])c1ccccc1CN1C[C@H](O)C[C@H]1c1nc(-c2ccc(F)cc2)no1 |  | 39.8 µM (active)
CC(=O)CCc1ccc(OCC(O)CNC(C)(C)CO)cc1 (configuration not stated) | 18.8 | 

Structure (SMILES) | activity change, negative = inhibition [%] | Potency
Cc1ccccc1CNC(=O)c1cc(-c2ccncc2)nc2ccccc12 | -19.4 | 
CN(CC(=O)Nc1cc(Cl)ccc1F)Cc1ccccc1N1CCCCC1 | 10.9 | 
N#Cc1c(-c2ccc(F)cc2)cc(C2CC2)nc1SCC(=O)c1cccs1 | -10.2 | 
COc1cccc(CN2CCCN(Cc3ccncc3)C(c3ccccc3)CC(=O)NCC2)c1OC (configuration not stated) | 67.7 | 
N#Cc1ccc(OCC(=O)Nc2nc(-c3ccccn3)cs2)cc1 |  | 17.8 µM (active)
Cc1ccc(C(=O)Nc2cc3c(cc2N2CCCC2)n(C)c(=O)c(=O)n3C)cc1 | 12.9 | 
Cc1ccccc1C(=O)NCCN=C1NS(=O)(=O)c2ccccc21 | 9.19 | 
CCn1nc(C(=O)Nc2ccccn2)c2ccccc2c1=O | -0.227 | 
CCOC(=O)c1ccc(NC(=O)c2c(NCc3cccs3)sc3c2CCCC3)cc1 | -28.7 | 
Cc1ccccc1/C=C/C(=O)NC(C)CO (configuration not stated) | 31.2 | 
COc1ccccc1CNC(=O)c1cc(-c2cc(Cl)ccc2C)n[nH]1 | 4.1 | 
Cc1cccc(NC(c2cccc(F)c2)c2ccc3ccc(C)nc3c2O)n1 (configuration not stated) |  | 25.1 µM (active)
Cc1ccc(C(=O)Nc2cnc3ccccc3c2)cc1[N+](=O)[O-] | 12.7 | 
CCCOc1ccc(/C(O)=C2/C(=O)C(=O)N(CCN(C)C)C2c2ccc(OC)c(OC)c2)cc1 (configuration not stated) | 0 | 
Cc1cc(/C=N/n2cnnc2)c(C)n1-c1ccc2ncccc2c1 | -25.8 | 
O=C(COc1ccc2c(c1)CCC2)N(Cc1nc2ccccc2c(=O)[nH]1)CC1CCCO1 (configuration not stated) | 11.7 | 
CCNC(=S)NC1CC(C)(C)NC(C)(C)C1 | -3.31 | 
Cc1ccc(NC(=S)NCCc2ccc(Cl)cc2)c(C)c1 |  | 35.5 µM (active)
CCOc1ccc(Cl)cc1-c1cc(C(=O)NCc2cccs2)[nH]n1 | 2.11 | 
CSCC(NS(=O)(=O)c1ccc(C)cc1)C(=O)O (configuration not stated) | -24.3 | 
CCCCC(CC(C)O)c1n[nH]c(=S)n1-c1ccccc1 (configuration not stated) | -11.3 | 
CCCCNC(=S)N/N=C1\CCCCc2ccccc21 |  | 31.6 µM (active)

Structure (SMILES) | activity change, negative = inhibition [%] | Potency
CC(C)c1noc(C(C)Sc2nc(C3CC3)nc3ccccc23)n1 (configuration not stated) | 7.22 | 
COc1ccccc1C(CNC(=O)CCc1nc(-c2ccsc2)no1)N1CCCC1 (configuration not stated) | 7.59 | 
COc1ccc(S(=O)(=O)Nc2ccc(O)c(Sc3nc4ccccc4s3)c2)cc1 |  | 44.7 µM (active) and 22.4 µM (active)
Cc1cc2nc(-c3ccco3)c(Cc3cccc(F)c3)n2c(C)c1Br |  | 11.2 µM (active)
NCCC(=O)Nc1ccccn1 | -72.1 | 
O=C(/C=C/c1ccc(Cl)c([N+](=O)[O-])c1)c1cccnc1 |  | 17.8 µM (active)
Cc1c(NC(=S)NC(=O)CCc2ccccc2)c(=O)n(-c2ccccc2)n1C | 0 | 
C/C(=N\NC(=O)CNC(=O)C(c1ccccc1)c1ccccc1)c1ccc(C)cc1 | 11 | 
COc1cc(/C=C/C(N)=O)cc(OC)c1OC | 10.5 | 
O=C(NCc1ccccc1)c1cc(-c2cccc(Cl)c2)on1 | -22 | 
Cc1ccc(S(=O)(=O)N2CCN(C(=O)c3cccs3)CC2)cc1 | -3.66 | 
O=C(NCCn1c(-c2ccccc2)nc2ccccc21)NCc1ccccc1 |  | inactive
COc1ccc(NC(=O)CN(C)C(=O)c2nc(-c3ccccc3)oc2C)cc1 | -28.5 | 
COc1ccccc1-c1cc(NC(C)=O)c2ncc(-c3ccc(F)cc3)n2c1 |  | 44.7 µM (active)
Nc1ccc(-c2cc(C(=O)O)c3cc(Cl)ccc3n2)cc1 | -28.1 | 
Cc1ccc(C(=O)c2ccc(N3CCN(C)CC3)c([N+](=O)[O-])c2)cc1 | -21.1 | 
CCCn1nc(C(=O)N(CCOC)Cc2cccs2)c2ccccc2c1=O | 49.1 | 
Cc1oc(-c2ccc(OC(C)C)cc2)nc1CSc1nc2c(c(=O)[nH]1)CCC2 | -5.3 | 
COc1ccc(Cl)cc1NC(=O)CCc1ncc(-c2ccc(C)cc2)o1 | -24.8 | 
